Most compounds without a hit are left out; they make up all but 5.4% or so of the library.
GAA850 FXN act = increases GAA850 frataxin promoter reporter activity. HEK293 lucGAA850 FXN promoter luciferase reporter, 24 h; percent of 10 µM SAHA response. activation, % at 6 µM. actives 0.56% (n = 360,000). AID 540364;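 active = activation above the average of all compounds screened plus 3 SD, cutoff fixed separately per campaign, cut at about 7.5% in these data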;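 note: 0% = DMSO wells and 100% = 10 µM SAHA wells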
HSF1 activator = increases HSF-1 driven luciferase reporter signal | NIH3T3-HGL HSF-1 luciferase reporter, MG132, 8 h; 100% = twice DMSO control signal | activation, % at 9 µM | actives 1.7% (n = 300,000) | AID 504408;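 active = mean replicate activation of at least 50% with a set share of replicates each reaching 50%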;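 note: 0% = median of the neutral control wells and 100% = twice that signal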
DAX1 inh = NR0B1 (DAX1) inhibition; P51843; HEK293 Gal4-DAX1 luciferase reporter, luminescence; inhibition, % at 6.75 µM; actives 0.99% (n = 340,000);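 active = inhibition above the mean over all tested compounds plus 3 SD, cut at about 4.2% in these data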;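 note: 0% = DAX1-transfected cells with DMSO and 100% = empty-vector control cells with DMSO; inhibition shows as a rise in luminescence from relieved DAX1 repression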
AHR activator = activates the human aryl hydrocarbon receptor; AHR-responsive luciferase reporter cells, luminescence; activation, % at 5 µM; actives 2.5% (n = 320,000); in the data active = activation above about 47%;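 note: 0% = vehicle wells and 100% = reference agonist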
Target sequence (P35869 whole entry, looked up): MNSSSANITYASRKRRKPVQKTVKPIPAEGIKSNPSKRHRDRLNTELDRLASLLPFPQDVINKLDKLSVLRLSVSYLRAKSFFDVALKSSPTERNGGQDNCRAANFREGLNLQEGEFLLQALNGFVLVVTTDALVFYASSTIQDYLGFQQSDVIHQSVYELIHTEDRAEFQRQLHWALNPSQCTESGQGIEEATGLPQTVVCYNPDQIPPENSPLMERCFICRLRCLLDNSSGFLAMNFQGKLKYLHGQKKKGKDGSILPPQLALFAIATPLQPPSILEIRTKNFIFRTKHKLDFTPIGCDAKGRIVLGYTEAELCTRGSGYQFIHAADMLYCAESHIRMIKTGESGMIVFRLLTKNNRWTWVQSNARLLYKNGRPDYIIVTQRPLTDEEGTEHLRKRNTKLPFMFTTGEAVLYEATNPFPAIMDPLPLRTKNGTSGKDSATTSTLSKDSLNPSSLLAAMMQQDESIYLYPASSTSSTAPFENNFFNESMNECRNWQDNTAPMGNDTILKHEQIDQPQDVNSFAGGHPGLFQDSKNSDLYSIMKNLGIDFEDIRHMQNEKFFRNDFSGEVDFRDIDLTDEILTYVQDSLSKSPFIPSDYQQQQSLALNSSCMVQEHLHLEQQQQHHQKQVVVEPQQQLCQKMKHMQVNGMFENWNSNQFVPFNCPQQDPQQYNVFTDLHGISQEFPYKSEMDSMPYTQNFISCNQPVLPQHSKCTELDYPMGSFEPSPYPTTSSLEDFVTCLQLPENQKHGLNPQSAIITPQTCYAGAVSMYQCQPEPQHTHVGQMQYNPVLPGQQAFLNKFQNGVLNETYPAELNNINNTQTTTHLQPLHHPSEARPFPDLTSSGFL
HSF1 inh = HSF1 inhibition; AID 2098; actives 0.77% (n = 300,000); NIH3T3-HGL HSE-luciferase, MG132-induced, luminescence 8 h; stronger effect = lower value; activity change, negative = inhibition, % at 7.5 µM (by protocol);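 active = more than half of replicate wells show activity change below -50%, luminescence cut by over half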;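 note: luciferase reports HSF-1 transcriptional activity via heat shock element; 0% = median of DMSO wells and -100% = zero luminescence signal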
* = called active by the depositor.

For COc1ccc(NC(=O)CN(C)S(=O)(=O)c2ccc(Cl)cc2)cn1 the results were GAA850 FXN act 2.0, DAX1 inh -0.5 and AHR activator -0.2.
`CC(C)c1ccc(/C=N/NC(=O)CCNC(=O)c2ccccc2)cc1` gave GAA850 FXN act 2.0, HSF1 activator 22.2, DAX1 inh 0.9, AHR activator 11.3 and HSF1 inh 10.6.
`O=C(NN=C1C2CC3CC1CC(Cl)(C3)C2)c1cccs1` gave GAA850 FXN act 6.1, HSF1 activator 20.6, DAX1 inh 5.0*, AHR activator 21.6 and HSF1 inh 10.4.
COc1cc2c(cc1OC)C(c1ccc(Br)cc1)CC(=O)N2 (stereo not given) was read as GAA850 FXN act 2.9, HSF1 activator 8.1, DAX1 inh 2.0 and HSF1 inh 6.6.
Screening O=C(c1c(F)cccc1F)N1CCCc2ccccc21 returned GAA850 FXN act 1.5, HSF1 activator 5.7, DAX1 inh 3.5, AHR activator 0.1 and HSF1 inh -3.3.
`CCNC(=S)N/N=C/c1cn(Cc2ccccc2F)c2ccccc12` gave GAA850 FXN act 2.8, HSF1 activator 8.7, DAX1 inh -0.7, AHR activator 51.0* and HSF1 inh 7.6.
Screening Cc1ccc(-c2nc(-c3ccncc3)no2)cc1C returned GAA850 FXN act 2.3, HSF1 activator 59.9*, DAX1 inh 4.0, AHR activator 6.3 and HSF1 inh 29.4.
For COCCOC(=O)c1c(NC(=O)COC(=O)c2ccc(C)o2)sc(C(N)=O)c1C the results were GAA850 FXN act -0.2, DAX1 inh -0.6 and AHR activator 1.3.
Screening O=C(c1ccccc1F)N1CCN(c2ccc([N+](=O)[O-])c(N3CCOCC3)c2)CC1 returned GAA850 FXN act -0.3, HSF1 activator -7.9, DAX1 inh 5.8*, AHR activator 3.5 and HSF1 inh -4.1.
For O=C(COC(=O)/C=C/c1cccs1)Nc1ccc(F)cc1 the results were GAA850 FXN act -0.9, DAX1 inh 0.3 and AHR activator 1.8.
`COc1ccc(CNC(=O)CCSCc2cccc(F)c2)cc1` gave GAA850 FXN act 0.3, HSF1 activator 9.7, DAX1 inh 0.1, AHR activator 0.6 and HSF1 inh -4.3.
For COc1ccccc1-c1nn2c(=O)cc(C)nc2s1 the results were GAA850 FXN act 1.6, HSF1 activator 8.8, DAX1 inh 0.7, AHR activator 62.2* and HSF1 inh -0.6.
CCc1ccc2c(c1)C(=O)c1ccccc1C2=O was read as GAA850 FXN act 7.5, HSF1 activator 81.1*, DAX1 inh 0.2, AHR activator 42.6 and HSF1 inh 39.5.
Oc1ccc(N=Nc2ccccc2-c2nn[nH]n2)c(O)c1 was read as GAA850 FXN act 0.5, HSF1 activator -47.2, DAX1 inh 0.5, AHR activator 9.3 and HSF1 inh -31.7.
Cn1ncc([N+](=O)[O-])c1C(=O)N/N=C/c1c[nH]c2ccccc12 was read as GAA850 FXN act 2.6, HSF1 activator -1.3, DAX1 inh 0.5, AHR activator 69.8* and HSF1 inh -7.1.
CCC(=O)Nc1ccc(CCC(=O)N2CCCC2)cc1 was read as GAA850 FXN act 1.4, HSF1 activator -2.5, DAX1 inh 5.5*, AHR activator 2.1 and HSF1 inh -0.9.
For CC1COC(=C2C(=O)OCC2C)C1 (stereo not given) the results were GAA850 FXN act -0.5 and DAX1 inh 1.4.
Cc1cc(OCc2cc(C(=O)N(C)C3CCOC3)no2)cc(C)c1Cl (stereo not given) was read as GAA850 FXN act 2.0, HSF1 activator 63.8*, DAX1 inh 4.1, AHR activator 11.2 and HSF1 inh 48.4.
`CCN(CC)CCNC(=O)/C(=C/c1cn(C)c2ccccc12)NC(=O)c1ccc(OC)c(OC)c1` gave GAA850 FXN act 0.9, HSF1 activator 5.1, DAX1 inh 5.2*, AHR activator 2.0 and HSF1 inh -11.5.
For CCN(CC(=O)NCc1cccs1)C(=O)c1ccc(NS(=O)(=O)c2cccc([N+](=O)[O-])c2)cc1 the results were GAA850 FXN act 0.0, HSF1 activator -1.8, DAX1 inh 4.8*, AHR activator -2.6 and HSF1 inh 5.8.

Screens as filed in PubChem.
